Compound activity from PubChem.
CYP2C9 act: increases human cytochrome P450 2C9 activity; P11712; recombinant CYP2C9, luciferin-H conversion, luminescence; stronger effect = higher value; factor 1 = untreated enzyme, 0 = blocked; activation factor at 5 µM; 1.4% of 96,000 active;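 active = activation factor of 2 or more for CYP2C9 at a 5 µM dose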
Target sequence (P11712 whole entry, looked up): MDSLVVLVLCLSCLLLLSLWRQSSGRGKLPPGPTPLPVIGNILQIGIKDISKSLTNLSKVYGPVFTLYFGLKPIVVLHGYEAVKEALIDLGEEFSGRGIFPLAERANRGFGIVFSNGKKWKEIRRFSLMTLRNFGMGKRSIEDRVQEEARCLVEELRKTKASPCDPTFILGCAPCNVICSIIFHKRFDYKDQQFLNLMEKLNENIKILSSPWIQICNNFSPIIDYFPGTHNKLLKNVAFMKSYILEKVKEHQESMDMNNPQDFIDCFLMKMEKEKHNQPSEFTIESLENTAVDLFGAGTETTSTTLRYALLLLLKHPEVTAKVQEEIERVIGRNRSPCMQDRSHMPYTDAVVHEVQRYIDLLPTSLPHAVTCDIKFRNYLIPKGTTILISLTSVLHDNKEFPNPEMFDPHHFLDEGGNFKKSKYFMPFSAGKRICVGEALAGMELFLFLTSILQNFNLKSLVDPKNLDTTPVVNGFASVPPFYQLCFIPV
MRP-1 activ: activates MRP-1; viability increase, % at 10 µM; 0.61% of 140,000 active; AID 799; H69AR cells + doxorubicin, viability rescue, CellTiter-Glo;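 active = viability gain under doxorubicin at or above a set limit, the compound median plus 3 SD, cut at about 4.7% in these data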;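 note: MRP-1 overexpressing cells given doxorubicin 25 µM after compound pretreatment; 18-22 h compound pretreatment then 72 h with doxorubicin before readout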
CYP2C9 inh: inhibitors of human CYP2C9 | 20% of 96,000 active | P11712 | AID 777 | CYP2C9 Supersomes, luciferin-H conversion, luminescence | inhibition, % at 5 µM;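 active = blocking of liver enzyme CYP2C9 beyond about 50% at 5 µM, limit read from the data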
CYP2C19 inh: blocks human cytochrome P450 2C19. P33261. CYP2C19 Supersomes, luciferin-H EGE luminescence, 30 min. inhibition, % at 5 µM. 21% of 96,000 active;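 active = CYP2C19 inhibition above a set limit at 5 µM in the primary screen, cut at about 50% in these data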
CYP2C19 act: increases human CYP2C19 enzyme activity. P33261. recombinant CYP2C19, luciferin-H EGE luminescence; stronger effect = higher value; 0 = fully inhibited enzyme, 1 = untreated enzyme. activation factor at 5 µM. 96,000 tested, under 10 active;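 active = activation factor of at least 2 at 5 µM in the primary screen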
MRP resist rev: compounds reversing MRP-mediated drug resistance; AID 602; 0.04% of 85,000 active; differential viability (reversal), % at 10 µM; H69AR cells + 2 uM doxorubicin, CellTiter-Glo, 72 h;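 active = viability drop by adding the cancer drug above about 55%, with treated viability meeting a 40% cutoff, limit read from the data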;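 note: larger differential means the compound sensitizes cells more to doxorubicin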
Each line names hits and unclear results; the compound was inactive in the other large screens. Only some compounds are listed: those with a hit (about 21% of all), similar ones and a draw of the others.

CC(C)NC(=O)c1cc2nc(-c3ccco3)cc(C(F)(F)F)n2n1	none
CCC(Sc1nc2ccccc2[nH]1)C(=O)Nc1cc(C)on1 (stereo unspecified)	none
COC(=O)C(CC(C)C)NC(=O)c1ccc([N+](=O)[O-])c(C)c1 (stereo unspecified)	none (no result: MRP resist rev)
COC(=O)c1cc(CN2CCN(c3ccccc3C)CC2)ccc1O	CYP2C9 inh 50.8
O=C(CCCCn1c(=O)[nH]c2ccsc2c1=O)NCc1ccc2c(c1)OCO2	CYP2C9 inh 60
CCOc1ccc(N(CC(=O)Nc2cccc(OC)c2)S(=O)(=O)c2c(C)noc2C)cc1	CYP2C9 inh 92, CYP2C19 inh 93
Cc1cccc(Oc2nc(-c3cccc([N+](=O)[O-])c3)nc3ccccc23)c1C	none (no result: MRP resist rev)
O=C(CSc1nnc(-c2ccccc2)n1Cc1ccco1)NCc1ccc2c(c1)OCO2	CYP2C9 inh 67
C=CCn1c(SCC(=O)N2CCc3ccccc3C2)nc2sc(C)cc2c1=O	CYP2C9 inh 96, CYP2C19 inh 63 (no result: MRP resist rev)
CCOc1ccc(S(=O)(=O)NCCC2=CCCCC2)c2ccccc12	CYP2C19 inh 88
COC(=O)c1ccc(CSc2nnc3ccccn23)o1	CYP2C19 inh 52
Cc1cc(C)nc(N2CCN(c3nnnn3-c3ccccc3)CC2)n1	CYP2C9 inh 85.3
CC(C)(C)n1nnnc1C(c1cccc(C#N)c1)N1CCCc2ccccc21 (stereo unspecified)	CYP2C9 inh 94, CYP2C19 inh 91
CCOC(=O)C1=C(C)N(C)C(C)=C(C(=O)OCC)C1c1ccncc1	CYP2C9 inh 100, CYP2C19 inh 97
CCc1cc(-c2n[nH]c(=S)n2C(C)c2ccccc2)cs1 (stereo unspecified)	CYP2C9 inh 87, CYP2C19 inh 82 (no result: MRP resist rev)
CCCc1[nH]nc2c1C(c1ccccc1OC)C(C#N)=C(N)O2 (stereo unspecified)	none
O=C(NCCCO)C(=O)NCCc1ccc(Cl)cc1	none (no result: CYP2C9 act, CYP2C9 inh, CYP2C19 inh, CYP2C19 act, MRP resist rev)
COc1ncnc2c1N[C@@](C)(O)c1c(F)c(F)c(F)c(F)c1S2	CYP2C19 inh 86
COC(=O)c1[nH]c2ccccc2c1NC(=O)CN1CCN(C/C=C/c2ccccc2)CC1	CYP2C9 inh 86, CYP2C19 inh 74
N#Cc1c(N)c(C(=O)c2ccc(Br)cc2)n2c1CCC2	none
CC(=O)NC(NC(=S)Nc1ccc(N=Nc2ccccc2)cc1)C(Cl)(Cl)Cl (stereo unspecified)	none (no result: MRP resist rev)
Clc1cc(Br)ccc1OCCCn1ccnc1	none (no result: CYP2C9 act, CYP2C9 inh, CYP2C19 inh, CYP2C19 act, MRP resist rev)
CC12CCC(c3nnc(SCc4ccc(Cl)cc4)nc31)C2(C)C (stereo unspecified)	MRP-1 activ 5.7 (no result: CYP2C9 act, CYP2C9 inh, CYP2C19 inh, CYP2C19 act)
CCN1c2ccccc2-c2nc3ccccc3n2C1c1cccs1 (stereo unspecified)	none (no result: CYP2C9 act, CYP2C9 inh, CYP2C19 inh, CYP2C19 act, MRP resist rev)
Cc1ccc(C2C(C#N)=C(N)Oc3n[nH]c(-c4cccs4)c32)cc1 (stereo unspecified)	none (no result: CYP2C9 act, CYP2C9 inh, CYP2C19 inh, CYP2C19 act)
O/N=C/CCn1c(=S)sc2ccccc21	CYP2C9 act 5.1
O=S(=O)(NCc1csc(-c2cccnc2)n1)c1ccc(Cl)s1	CYP2C9 inh 62, CYP2C19 inh 76
Cn1c(SCC(=O)Nc2ccc3c(c2)OCCO3)nnc1-c1ccco1	CYP2C9 inh 63, CYP2C19 inh 52
Cc1ccc(-n2nc(C)c3c2OC(N)=C(C#N)C3c2ccccc2F)cc1 (stereo unspecified)	none
Cc1csc(=O)n1CCC(=O)O	none
CC(Oc1ccc(Cl)cc1)c1ccnn1S(=O)(=O)c1ccccc1 (stereo unspecified)	CYP2C19 inh 82.1 (no result: MRP resist rev)
CCCN1CNC(=S)N(c2cc(C)ccc2C)C1	none (no result: CYP2C9 act, CYP2C9 inh, CYP2C19 inh, CYP2C19 act)
S=C(NCc1ccco1)Nc1ccc(Cl)c(Cl)c1	CYP2C19 inh 53 (no result: MRP resist rev)
Cc1ccc(CNC(=O)C2CCC(=O)N2C2CCCCC2)cc1 (stereo unspecified)	none
CCC(=O)Nc1c(C#N)c2nc3ccccc3nc2n1C1CCCCC1	none
COc1ccc(C2(CNC(=O)c3ccc(OCC(C)C)cc3)CCOCC2)cc1	none (no result: CYP2C9 act, CYP2C9 inh, CYP2C19 inh, CYP2C19 act, MRP resist rev)
COc1ccc(N/C=C(/C(C)=O)c2ccccc2)cc1	CYP2C9 inh 90, CYP2C19 inh 89 (no result: MRP resist rev)
CC(C)CN(Cc1c(O)ccc2c3c(c(=O)oc12)CCC3)CC(C)C	none
COc1ccc(Cn2nnnc2C(C(C)C)N2CCc3ccccc32)cc1 (stereo unspecified)	CYP2C9 inh 68.3, CYP2C19 inh 71.3
COC1(OC)N=C(NC(=O)Nc2ccccc2)C2(C#N)C(c3ccccc3)C12C#N (stereo unspecified)	none
C=CCNc1nc(Cl)nc(Nc2ccc(OCC)cc2)n1	none (no result: CYP2C9 act, CYP2C9 inh, CYP2C19 inh, CYP2C19 act, MRP resist rev)
NC(C(=O)O)C1CC(Cl)=NO1 (stereo unspecified)	none (no result: CYP2C9 act, CYP2C9 inh, CYP2C19 inh, CYP2C19 act)
O=C(c1ccccc1F)N1CCN=C1SCc1cccnc1	CYP2C19 inh 82.5
NC(=O)C1CCN(S(=O)(=O)c2cccc(C(=O)O)c2)CC1	none (no result: MRP resist rev)
Cn1c(C(=O)NC2CCCC2)cc2c(=O)n(C)c3ccccc3c21	CYP2C19 inh 56
O=C(Nc1ccc(Br)cc1)c1cccn1-c1ncc(C(F)(F)F)cc1Cl	none (no result: MRP resist rev)
COc1cccc(CNC2CCCC2)c1	none
Cn1nnc2cc(C(=O)NCc3ccc4c(c3)OCO4)ccc21	CYP2C19 inh 52
O=C(Nc1ccccn1)C(F)(F)C(F)(F)C(F)(F)C(F)(F)C(=O)Nc1ccccn1	none (no result: CYP2C9 act, CYP2C9 inh, CYP2C19 inh, CYP2C19 act, MRP resist rev)
c1ccc(-n2ncc3c(N4CCN(c5ccccn5)CC4)nc(N4CCCCCC4)nc32)cc1	none
Clc1ccc(CNc2nc(CN3CCOCC3)nc3scc(-c4ccccc4)c23)cc1	none (no result: CYP2C9 act, CYP2C9 inh, CYP2C19 inh, CYP2C19 act, MRP resist rev)
Cc1ccc(OCc2nc(-c3ccc(Cl)cc3)n[nH]2)cc1	MRP-1 activ 5.4, CYP2C9 inh 94, CYP2C19 inh 95
Cc1cc(=O)n2[nH]c(-c3ccc(C(C)(C)C)cc3)cc2n1	none (no result: MRP resist rev)
O=C1Nc2ccc(S(=O)(=O)N3CCOCC3)c3cccc1c23	CYP2C19 inh 59.2
CCCCOP(=O)(OCCCC)C1(NS(=O)(=O)c2ccccc2)C=CC(=O)c2ccccc21 (stereo unspecified)	CYP2C9 inh 60.4
Cc1ccc(NC(=O)COC(=O)CCNS(=O)(=O)c2ccc(C)c(C)c2)cc1	none (no result: CYP2C9 act, CYP2C9 inh, CYP2C19 inh, CYP2C19 act, MRP resist rev)
CCCCN(C)CCn1c(=S)[nH]c2ccc(N3CCOCC3)cc2c1=O	none
CC1C(=O)N(c2ccc(S(=O)(=O)N(C)C)cc2)C1(/C=C/c1ccccc1)C(=O)NC1CCCC1 (stereo unspecified)	none (no result: CYP2C9 act, CYP2C9 inh, CYP2C19 inh, CYP2C19 act, MRP resist rev)
CNc1oc(-c2ccc(Cl)cc2)nc1P(=O)(c1ccccc1)c1ccccc1	CYP2C9 inh 63.7 (no result: MRP resist rev)
COc1ccc(C2C(C#N)=C(N)Oc3cc(O)ccc32)cc1OC (stereo unspecified)	none
O=C1Nc2ccc(S(=O)(=O)N3CCCC3)c3cccc1c23	CYP2C19 inh 83.2
COc1ccc(/C=N\NC(=O)C2=NNC(=O)C2C)cc1 (stereo unspecified)	none (no result: MRP resist rev)
O=C(c1ccc(F)cc1)N1CCN(c2cc(N3CCCCC3)c(F)cc2[N+](=O)[O-])CC1	CYP2C9 inh 86, CYP2C19 inh 95 (no result: MRP resist rev)
Fc1ccc(N2CCN(c3nc(-c4ccco4)cc(C(F)(F)F)n3)CC2)cc1	CYP2C19 inh 54 (no result: MRP resist rev)
S=C(NCc1ccco1)Nc1cc(Cl)c(Cl)cc1Cl	none (no result: CYP2C9 act, CYP2C9 inh, CYP2C19 inh, CYP2C19 act, MRP resist rev)
CNc1nc(SC)nc2ccsc12	CYP2C9 act 2.3 (no result: MRP resist rev)
